According to article PMC7819943, “Rice protein-binding microarrays: a tool to detect cis-acting elements near promoter regions in rice”:
Over roughly 68,000 sequences, “fluorescence intensity (a.u.)” has its median near 9,100; the highest 2% begin near 16,000. The full list was thinned out, with the highest values kept by preference.

Each sequence was assayed against OsWRKY34 (Oryza sativa, UniProt Q0JBA9 1-250) (assay: protein-binding microarray (RPBM); PBS, 2% BSA, 51.3 ng/ul salmon testes DNA, 50 uM zinc acetate, 200 nM TF, 25 C, 1 h; high values mean tight binding). Settings: protein: recombinant; tags: N-terminal polyhistidine and DsRed monomer fusion (pET32a); label: CyDye5-dUTP incorporated in the synthesized complementary strand; 3' TTTTT single-stranded linker to array surface; dsDNA, one strand shown.
Sequence of OsWRKY34 (Q0JBA9 entry or part of it): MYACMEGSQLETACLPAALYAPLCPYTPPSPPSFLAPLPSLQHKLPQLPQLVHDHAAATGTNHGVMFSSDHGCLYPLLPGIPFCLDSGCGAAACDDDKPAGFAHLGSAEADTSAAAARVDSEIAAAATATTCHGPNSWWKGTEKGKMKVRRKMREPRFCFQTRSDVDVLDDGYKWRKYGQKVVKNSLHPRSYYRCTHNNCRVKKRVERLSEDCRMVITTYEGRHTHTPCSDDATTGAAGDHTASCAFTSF
Method in brief: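 In PBS with 2% BSA, salmon testes DNA and 50 µM zinc acetate, 200 nM protein was incubated on a custom Agilent array at 25 °C for 1 h and then washed off. The array had been made double-stranded by primer extension with Cy5-dUTP and blocked with 2% BSA. The proteins were transcription factors fused N-terminally to polyhistidine and DsRed, expressed in E. coli BL21-CodonPlus and purified on Ni–NTA. The binding signal is per-feature fluorescence intensity (arbitrary units) from an Axon 4000B scanner.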

Compared with “ATGCACCACTGTTCCTGTCCTGGCTTTGCACAACATCCATCGGAGTCACCTAGTGCAG”, “ATGTTCAGTAGTTAAAGAGGATACTGGCCACATGCTTGACCGGAGTCACCTAGTGCAG” is lower in binding signal: 13300 fluorescence intensity (a.u.) for the first, 8790 fluorescence intensity (a.u.) for the second.

Compared with “ATCATATGAACACGTTATCTTTTTATTTTATACCGGTTCACGGAGTCACCTAGTGCAG”, “ACCCTAGCCACCCCGCGTCGCCCGCCTCGGCGCGCCCAAACGGAGTCACCTAGTGCAG” is higher in binding signal: 8840 fluorescence intensity (a.u.) for the first, 9260 fluorescence intensity (a.u.) for the second.

Compared with “TCCCCATCTCCGCCGCAGCCCTCGTCGTCGTCCTCGTCCTCGGAGTCACCTAGTGCAG”, “CCTAGTCGGCTTCGCCTCCGCTTCCTCGTCTCGTCTCCCTCGGAGTCACCTAGTGCAG” is lower in binding signal: 18900 fluorescence intensity (a.u.) for the first, 8160 fluorescence intensity (a.u.) for the second.

First: ATCTCCGCCGCCGCCGCCTCCTACTCGTCGCCCTCCTCCTCGGAGTCACCTAGTGCAG
Second: GCCCCAACCTCGTCGCTACCCGCGAGCCTCGGCTTATCGACGGAGTCACCTAGTGCAG
The binding signal of the first is lower: 10300 fluorescence intensity (a.u.) for the first, 65100 fluorescence intensity (a.u.) for the second.

Compared with “CATCTCCGCCGGCCGCCGTCCTCGCCATCTTCGCCGTCCTCGGAGTCACCTAGTGCAG”, “GGACCATCTCCGCCGCCGCCGCTGCCATCACTTCGTCCTCCGGAGTCACCTAGTGCAG” is higher in binding signal: 12600 fluorescence intensity (a.u.) for the first, 17600 fluorescence intensity (a.u.) for the second.

First: CCGCCATCGCTACCCTCGGTCGTCGCTTGCCCCGACGACCCGGAGTCACCTAGTGCAG
Second: CACCGTGTCGCTCTCTCTCGTCGTCTCCGCCTCCGGCTTCCGGAGTCACCTAGTGCAG
The binding signal of the first is lower: 8180 fluorescence intensity (a.u.) for the first, 19600 fluorescence intensity (a.u.) for the second.

First: GTCATCCTCTCCATCCCCTCGTCGTCGTCCGCTCGCCTCTCGGAGTCACCTAGTGCAG
Second: CGTCTCCTCTCTCTCTCTCTCTCTCTCTCGCCTCCGCTTCCGGAGTCACCTAGTGCAG
The binding signal of the first is higher: 8250 fluorescence intensity (a.u.) for the first, 8240 fluorescence intensity (a.u.) for the second.

Going from “CCGCCGGCCGCCGTCCTCGCCATCTCCGCCGGCCGCCGTCCGGAGTCACCTAGTGCAG” to “CCAGCCCACTGATTCCTCACCGAATTTTTTCATTTTTTTTCGGAGTCACCTAGTGCAG”, the binding signal rises from 8440 fluorescence intensity (a.u.) to 9700 fluorescence intensity (a.u.).

Going from “ATTCTATACTTTTGTTTCCCTATCATTTGACGCTTTACACCGGAGTCACCTAGTGCAG” to “TGGCTCCTTTTAAGTTATTCTTCCCAAACAGACATGATTTCGGAGTCACCTAGTGCAG”, the binding signal falls from 10000 fluorescence intensity (a.u.) to 8660 fluorescence intensity (a.u.).

First: TTTATACATATGTGTTTATCATACCTCACGTGTCGTATATCGGAGTCACCTAGTGCAG
Second: TTAAGGGCATGTTTAGTTCTCAAACAAAATTTTCTAGCTGCGGAGTCACCTAGTGCAG
The binding signal of the first is lower: 8040 fluorescence intensity (a.u.) for the first, 8270 fluorescence intensity (a.u.) for the second.

Going from “ATGCTTGCTTGCCTGCCTTATCTGCGTCTTGAATTGCATCCGGAGTCACCTAGTGCAG” to “CATCTATGACCCATTTTTTTTTATTTGACTGATACCCATCCGGAGTCACCTAGTGCAG”, the binding signal falls from 10100 fluorescence intensity (a.u.) to 9760 fluorescence intensity (a.u.).

First: CGCGCCGCCCGCCGTCCCCATGCCACCGCGCTGCCCGCCGCGGAGTCACCTAGTGCAG
Second: GCCGCGCCCGCGTCACCACCGCTACCGCCCGCGCGTCCCTCGGAGTCACCTAGTGCAG
The binding signal of the first is higher: 10200 fluorescence intensity (a.u.) for the first, 8940 fluorescence intensity (a.u.) for the second.

Going from “CTTCGTCTCCGCTCCTCTCCGCCGCCTCGTCTCGTCGCCTCGGAGTCACCTAGTGCAG” to “GTCGCCATCTTCCCATCCCCGCGCCGCCGTCCACCATGAGCGGAGTCACCTAGTGCAG”, the binding signal rises from 8430 fluorescence intensity (a.u.) to 17200 fluorescence intensity (a.u.).

Going from “CCATTAAAGCCAAGCCACTGTCCTTGTCCATCTTTGTCCACGGAGTCACCTAGTGCAG” to “GTCACCCTTCACCACGGCCATCTTCTCCTCGCTCGCCGTCCGGAGTCACCTAGTGCAG”, the binding signal rises from 8190 fluorescence intensity (a.u.) to 11200 fluorescence intensity (a.u.).

Going from “ATCCAAGCCGTCCATCTTCACCCGTCACTGTCACTCGCCACGGAGTCACCTAGTGCAG” to “ACCGTGTCGAGCTATGTCTCCTCATCCTCGCTATGTTTCACGGAGTCACCTAGTGCAG”, the binding signal falls from 16900 fluorescence intensity (a.u.) to 14800 fluorescence intensity (a.u.).

First: CCACACCACCGTCCCCTCGCTGCCTGCCTCCACCTCACCTCGGAGTCACCTAGTGCAG
Second: TCCCCTACCGCTGCCCACCGCCGTCCACCACCGCCTTTCTCGGAGTCACCTAGTGCAG
The binding signal of the first is lower: 8950 fluorescence intensity (a.u.) for the first, 17000 fluorescence intensity (a.u.) for the second.

Compared with “CGTGTCGAGCTCTGTCTCCTCGTCTTCATCCGCCGCTTCACGGAGTCACCTAGTGCAG”, “CTTTTCCCCGCGGCCATCCCCGTCGCCCCACCGCCGCCGCCGGAGTCACCTAGTGCAG” is lower in binding signal: 18100 fluorescence intensity (a.u.) for the first, 11200 fluorescence intensity (a.u.) for the second.

Going from “GCAGCTGATCGATCTGGTTTCTGCTTTGCTGCAACTCACTCGGAGTCACCTAGTGCAG” to “CTGGGGTTAGTTCTATGGATATTTGCTACTCCTGTTGATACGGAGTCACCTAGTGCAG”, the binding signal falls from 8870 fluorescence intensity (a.u.) to 8220 fluorescence intensity (a.u.).

Going from “GAGTGACATTTGGGGTGGTTTTTGCAATTTTCTCTAAATTCGGAGTCACCTAGTGCAG” to “GGGTATAAAGTCACTCTATTCGTTCTCACCGTTTTTTCGGCGGAGTCACCTAGTGCAG”, the binding signal falls from 13000 fluorescence intensity (a.u.) to 8150 fluorescence intensity (a.u.).

Compared with “GGGAGGGCAACTGAAGAGGAGTGGCGAGGGAGGGCTTTTGCGGAGTCACCTAGTGCAG”, “ACACGCCCGCCCGCCGCCTCCACCGTCTCCGCTCGCCGCGCGGAGTCACCTAGTGCAG” is lower in binding signal: 12200 fluorescence intensity (a.u.) for the first, 10500 fluorescence intensity (a.u.) for the second.

Compared with “ACCATTGTCGCATGCTCACATCCCATCTTTTCCAAAGGGACGGAGTCACCTAGTGCAG”, “CCCTGGTTTCCGTGTCCAATGTTTGACCGTCCGTCTTATTCGGAGTCACCTAGTGCAG” is lower in binding signal: 10300 fluorescence intensity (a.u.) for the first, 10200 fluorescence intensity (a.u.) for the second.
